The campaign covered roughly 270,000 compounds. About 410 (0.15%) were called active. Rule as the data show it: active = activation above about 40%; inactive = the rest, inconclusive results apart. Many of the other results were omitted from the sample, so actives are more common in it than they were.
System: Aedes aegypti neuropeptide Y-like receptor 7 (NPYLR7)
Experiment: agonists of mosquito NPYLR7 receptor, primary screen, cell-based, Aedes aegypti, calcium fluorescence, mosquito biting behavior (AID 1259423);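 also: 0% = vehicle and 100% = reference agonist at the receptor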
Conditions: HEK293T NPYLR7/Galpha15, GCaMP6s calcium fluorescence, at 10 µM, stronger effect = higher value
[1] = measured here: Max-Min RFU normalised activation

SMILES | activation | activation [1]
CN(Cc1cc(-c2ccncc2)no1)Cc1cn[nH]c1-c1cccc(F)c1 | 1.92% (inactive) | 4.35%
CC(=O)N1CCC(C(=O)N2CCCC(C(=O)c3ccc(C(F)(F)F)cc3)C2)CC1 (centres undefined) | 0.616% (inactive) | -1.09%
CCn1c(N2CCN(Cc3cccc4ccccc34)CC2)nc2c1c(=O)[nH]c(=O)n2C | 1.95% (inactive) | 4.2%
COCCCN1COc2ccc3c(c2C1)O/C(=C\c1cccc(OC)c1OC)C3=O | 26.3% (inactive) | 20.7%
Cc1cc(S(=O)(=O)C(CNC(=O)CC(C)(C)C)c2cccs2)ccc1F (centres undefined) | 5.15% (inactive) | 2.88%
Cc1csc(N(C)C(=O)c2cc(N3CCNC3=O)ccc2F)n1 | -7.45% (inactive) | -7.61%
CCOC(=O)Cc1csc(=Nc2ccc(OC)cc2)n1CCO | -15.9% (inactive) | -20.5%
CN(Cc1ncc[nH]1)C1CCN(c2ccc3c(c2)OCO3)CC1 | -10.3% (inactive) | -10.5%
CC(C)CC(NC1CCN(C(=O)c2ccccc2)CC1)c1ncnn1C (centres undefined) | 8.96% (inactive) | 6.07%
CCn1c(C2CCN(CCC3=C(C)CCCC3(C)C)CC2)nn(C)c1=O | 14.4% (inactive) | 4.06%
CC1=C(C(=O)Nc2ccccc2)C(c2ccc3c(c2)OCO3)NC(=S)N1 (centres undefined) | 4.23% (inactive) | 8.09%
COc1ccc(C(CC(=O)N(C)Cc2cnccn2)c2ccccc2)cc1 (centres undefined) | 16% (inactive) | 4.14%
CCc1ccc(C2C(C#N)C(=N)SC(=N)C2C#N)cc1 (centres undefined) | 0.645% (inactive) | -2.49%
Cc1cnccc1N1CCCN(C(=O)[C@H](N)CC(C)C)CC1 | 8.21% (inactive) | 7.83%
CCN(CC)C(=O)C1(C)CCN1C(=O)Cc1ccc(-c2ccccc2)cc1 (centres undefined) | 4.71% (inactive) | 3.32%
COc1cc(C(=O)N2CCOC(c3ccccc3)C2)cc(OC)c1C (centres undefined) | 77.6% (active) | 58.9%
O=C(CNCCN1CCOCC1)N(Cc1ccccc1)Cc1cccs1 | -7.58% (inactive) | -12.6%
CC(C(=O)O)N1C(=O)/C(=C/c2ccccn2)SC1=S (centres undefined) | -2.67% (inactive) | -6.6%
O=C(Cc1cnn(-c2ccccc2)n1)N1CCCCCCC1 | 10.9% (inactive) | 7.94%
N#Cc1cc2cc(Cl)cc(Cl)c2oc1=O | 189% (active) | 162%
CNC(=O)NC(=O)C(C)Sc1nnc(-c2ccco2)n1CCC(N)=O (centres undefined) | 1.74% (inactive) | 5.62%
CCCCNC(=O)c1c(C)c(C(=O)OCC)n(C)c1C | -1.79% (inactive) | 26.8%

Reference: PubChem BioAssay AID1259423 (Fisher Drug Discovery Resource Center, 2018)
